# Source: PubChem BioAssay
# Compounds with a hit are over-represented: about 3.6% of the library has one in this group of screens.
# Pf apPOL inh: Pf-apPOL DNA polymerase inhibition; Recombinant Pf-apPOL, molecular beacon fluorescence, 1.5 h; inhibition, % at 10 µM; hit rate 0.25% among 210,000; AID 1794808
# mHTT-CaM PPI inh: mHTT-calmodulin interaction abrogation | P42858 | AlphaScreen His-mHTT/GST-CaM binding, luminescence | inhibition, % at 15 µM | hit rate 3.6% among 190,000 | AID 1671202;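 also: 0% = both proteins with DMSO and 100% = one protein alone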
# Starred values were filed as active, the others as inactive; / = no result given. Rule as the data show it: active = inhibition above about 50%; inactive = the rest.
SMILES,Pf apPOL inh,mHTT-CaM PPI inh
CCS(=O)(=O)N1CCC(C(=O)NC2CCCC(C)C2C)CC1 (stereo not given),-16,-10
COc1ccc(C2=NN(C(=O)CN3CCOCC3)C(c3cccc(OC)c3OC)C2)cc1 (stereo not given),-3,6
CCCC1N=C(c2ccc(Cl)cc2)CC(c2cccc(OC)c2O)N1 (stereo not given),-4,52*
Cn1c(=O)c2cc(C(=O)Nc3cccnc3)sc2n(C)c1=O,-8,-7
Cc1c(CN2CCSCC2)c(=O)n(-c2ccccc2)n1C,7,/
Cc1cccc(-c2noc(C3CCCN3C(=O)CCC3CCCC3)n2)c1 (stereo not given),-5,-10
COc1ccc(-c2cc(C(F)(F)F)n3ncc(C(=O)Nc4cccc(C)c4)c3n2)cc1OC,-6,-7
O=[N+]([O-])/C=C/c1ccc(-c2ccc(Br)cc2)o1,-3,51*
COc1ccc(CNc2ccccc2F)cc1OCc1ccccc1,3,-46
OC(COc1ccc(C23CC4CC(CC(C4)C2)C3)cc1)CN1CCCCC1 (stereo not given),4,100*
O=[N+]([O-])c1cccc(-c2csc(N=Nc3c(O)[nH]c4ccc(Br)cc34)n2)c1,1,/
Cc1nc(C2CCCN(Cc3ccc(Br)o3)C2)n[nH]1 (stereo not given),-10,50*
CN(C)c1ccc(NC(=O)c2ccc(Br)cc2)cc1,7,7
Clc1cccc(CN2CCc3nc(N4CCN(c5ccccn5)CC4)ncc3C2)c1,0,46
CC(=O)Nc1ccc(C2C(C#N)=C(N)Oc3cc(N(C)C)ccc32)cc1 (stereo not given),-3,15
O=C(CSc1ccccc1)N1CCc2nc3cc[nH]n3c(=O)c2C1,22,0
O=C(O)c1cc2ncccn2n1,52*,-1
Cc1ccc(NCN2C(=O)C3CC=C(Cl)CC3C2=O)cc1 (stereo not given),-10,64*
CCOc1ccccc1NC(=O)C1CCc2nc(N(CC)CC)ncc2C1 (stereo not given),-10,0
Cc1cccc(NCc2ccc3c(c2)OCO3)c1,7,39
COc1cc(C2c3sc(=O)[nH]c3SC3C4CCC(C4)C23)ccc1O (stereo not given),2,57*
CC(C)(C)NC(=O)N1CCC(CNC(=O)C2CCN(S(C)(=O)=O)CC2)CC1,1,-8
CC(C)(Oc1ccc(Cl)cc1)C(=O)N1CCN(c2cccc(Cl)c2)CC1,-6,20
COc1cc2c(cc1OC)CN(C(=O)C(c1ccccc1)n1cccc1)CC2 (stereo not given),6,65*
NC(=O)C1CCN(CC(=O)Nc2ccc(Cl)c(Cl)c2)CC1,-9,4
SMILES,Pf apPOL inh,mHTT-CaM PPI inh
CCOc1ccccc1NC(=O)c1c(NCc2cccn2C)sc2c1CCC2,-15,21
CCCCOc1ccc(CN2CCC(N(C)C)C(CO)C2)cc1 (stereo not given),-3,1
CSc1ccc(NC(=O)N2CCc3c(c(-c4nc(C)no4)nn3C)C2)cc1,-2,36
Cc1ccc(C(=O)Sc2nnnn2-c2ccccc2)cc1,3,1
CC1(C)CC(=O)C2=C(C1)c1c(ccc3ncccc13)NC2c1ccc(Br)cc1 (stereo not given),3,25
O=C(Nc1nccs1)C1COc2ccccc2O1 (stereo not given),13,-3
CN(C)Cc1c(O)ccc2c1OC(=Cc1ccccc1F)C2=O,-13,1
O=C(Nc1cccc(C(F)(F)F)c1)N1CCC2(CC1)Nc1ccccc1-n1cccc12,4,97*
Nc1cc(C(=O)O)ccc1S(=O)(=O)CC1CCCO1 (stereo not given),-8,4
CCOc1ccc(CC(=O)N2CCC(c3nc4cccnc4n3CC)C2)cc1 (stereo not given),-4,2
Nc1cc(Oc2ccc(O)c(N)c2)ccc1O,3,90*
O=C1S/C(=C\c2ccccc2F)C(=O)N1CNc1cccc([N+](=O)[O-])c1,-2,-2
COc1nccc(N2CCC(CC(=O)NC3CCN(Cc4ccccc4)CC3)CC2)n1,-6,4
CC(C)c1ccc(C(=O)Nc2nnc3ccccn23)cc1,-3,65*
Cc1nn(CCCC(=O)Nc2cc(Br)ccc2O)c(C)c1[N+](=O)[O-],2,7
COCC(=O)N1CCCC2(C1)Nc1ccccc1NC2=NC1CCCC1 (stereo not given),-3,38
CCOc1ccc(N(CC)C(=O)c2nc(C)n(C3CCN(S(C)(=O)=O)CC3)c2C)cc1,-4,12
COCCCN1COc2ccc3c(C)c(-c4ccccc4)c(=O)oc3c2C1,-10,12
N#Cc1nc(COc2ccccc2Cl)oc1NCCCn1ccnc1,3,100*
COc1ccc(OC(NC(=O)/C=C/c2ccccc2)C(Cl)(Cl)Cl)cc1 (stereo not given),1,51*
Nc1ccc([N+](=O)[O-])cc1C(=O)NNC(=O)c1ccco1,68*,/
Cc1ccc(S(=O)(=O)Nc2ccc(N(C)C)cc2)cc1,-56,55*
COc1ccccc1Nc1nc(-c2ccccc2)cs1,-1,18
Cc1ccc(Nc2nc(-c3ccc4c(c3)OCO4)cs2)nc1,-2,8
COc1ccc(C2/C=C\CN(C(=O)Nc3ccccc3-c3ccccc3)CC(=O)N2Cc2ccc(F)cc2)cc1 (stereo not given),-1,60*
SMILES,Pf apPOL inh,mHTT-CaM PPI inh
O=C(Nc1c2c(nn1-c1cccc(Cl)c1)CSC2)c1ccco1,-1,67*
CC(Cc1ccco1)NC(=O)COc1cccc2c1OC(C)(C)C2 (stereo not given),-8,-1
N#C/C(=C\c1ccc(-c2ccccc2F)o1)c1nn(CCO)c(N)c1C#N,-1,12
COc1ccc(C2CCCN2C(=O)Nc2ccc(C)cc2)cc1 (stereo not given),-4,-6
O=C(CCn1cc(C(F)(F)F)ccc1=O)Nc1cccc(C(F)(F)F)c1,1,/
Cc1cc(F)ccc1NC(=S)NN=Cc1cccs1,-43,/
Cc1cc(C)c(S(=O)(=O)Nc2ccc3oc(=O)sc3c2)cc1C,2,42
Cc1cc(=O)oc(C)c1C(=O)NCc1ccccn1,-7,57*
COc1cc(N=c2oc3c(O)cc(C(C)(C)C)cc3cc2C(N)=O)cc(OC)c1,-8,56*
COc1cc(/C=C2\SC(=Nc3ccccc3)NC2=O)cc(I)c1O,3,68*
CC(=O)c1ccc(NC2=C(N3CCCC3)C(=O)c3ccccc3C2=O)cc1,-6,86*
Cc1cc(Cl)c(OCCCN2CCOCC2)c(Br)c1,-5,-3
CCCC(=O)NC(c1ccccc1)c1ccccc1,3,-11
CCn1cc(C2=CCN(C(=O)NCc3ccc(OC)cc3)CC2)c2cccnc21,-9,17
CC1(C(=O)NCc2cccc(F)c2)CCCN(C(=O)COc2ccc(F)cc2)C1 (stereo not given),6,4
Cc1ccc(OCc2nc3ccccc3n2C(C)C)cc1,-2,-17
